IMPase Li cell: IMPase inhibition in cells with lithium potentiation | hit rate 0.35% among 210,000 | Potency, µM (highest dose often 59.4 µM), usual class: inhibitors | CHO-M1 cells, IP1 TR-FRET (IP-One), carbachol + lithium | AID 1457;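 also: IP1 builds up when IMPase is blocked and the TR-FRET signal falls; nearly all actives have a fitted effect of over 50% in size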
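CHO cells stably expressing M1 receptor (2000/well) were cultured 16–30 h, then exposed to compounds with a small lithium addition for 30 min at 37C. IP1 was measured by TR-FRET competition; AC50 from Hill fits.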
ERK EGF block: inhibitors of EGF-stimulated ERK signaling pathway. Potency, µM (series often up to 11.5 µM), most hits filed as inhibitors. HEK293-V1b, EGF-stimulated phospho-ERK AlphaScreen. hit rate 0.41% among 130,000. AID 1454; also: nearly all actives have a fitted effect of over 55% in size
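Phospho-ERK1/2 measured by AlphaScreen (SureFire) after 5 min 25 nM EGF stimulation of V1b-expressing HEK293 cells preincubated 30 min at 37C with titrated compounds; data scaled to DMSO and EGF controls, Hill-fitted AC50.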
NPSR antagonist: antagonists of human neuropeptide S receptor cAMP signaling. Q6W5P4. CHO-NPSR cells, cAMP TR-FRET, antagonist mode. Potency, µM (highest dose often 38.3 µM), hits mostly inhibitors. hit rate 1% among 220,000; also: nearly all actives have a fitted effect of over 50% in size
Target sequence (Q6W5P4 whole entry, looked up): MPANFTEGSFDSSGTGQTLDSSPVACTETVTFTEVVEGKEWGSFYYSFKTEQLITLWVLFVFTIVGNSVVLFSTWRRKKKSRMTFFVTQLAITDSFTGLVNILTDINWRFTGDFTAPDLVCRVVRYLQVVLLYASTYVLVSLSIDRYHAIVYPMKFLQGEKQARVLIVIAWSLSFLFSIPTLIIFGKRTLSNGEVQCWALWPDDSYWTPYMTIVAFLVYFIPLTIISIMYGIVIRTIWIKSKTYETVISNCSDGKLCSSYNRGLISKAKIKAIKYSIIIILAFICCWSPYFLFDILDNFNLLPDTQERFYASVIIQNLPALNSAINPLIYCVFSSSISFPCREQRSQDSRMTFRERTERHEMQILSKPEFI
KinaseGlo FLuc: Kinase-Glo luciferase inhibition (counter-screen); Q27757; Kinase-Glo luciferase, ATP luminescence, 8 min; Potency, µM (highest dose often 38.3 µM), usual class: inhibitors; hit rate 0.28% among 200,000; AID 1379; also: nearly all actives have a fitted effect of over 60% in size
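Compounds were added to a substrate mix at pH 7.2 (50 mM imidazole, 10 uM ATP, within the enzyme's linear range), followed by Kinase-Glo detection reagent; luminescence was measured after 8 minutes at ambient temperature.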
Numbers stand for hits; n = inactive; u = inconclusive; x = not tested or not shown; ! = not active in a repeat; [ ] = dose if it differs, or a comment. Shown are actives, neighbours in structure and some others; about 1.1% of the full set was active somewhere. Calls follow the shape of the dose curve; as a rule, active = well fitted curve in the direction sought with a large enough effect; inconclusive = small, poorly fitted or top-dose-only effect, or another doubt; inactive = no such curve, though single readings can be large; an effect the other way counts as inactive or inconclusive.

SMILES	IMPase Li cell	ERK EGF block	NPSR antagonist	KinaseGlo FLuc
O=[As](O)(O)c1ccc2nc3cc([As](=O)(O)O)ccc3nc2c1	n	x	x	n[7.66 µM]
[N-]=[N+]=[N-]	n	x	x	x
CCOc1cccc(=NC2CCCCC2)c2c(C)n(C)c(C)c12	x	n	7.9µM	x
Cc1ccccc1N1C(=O)NC(=O)/C(=C\c2cc(Br)c(N3CCOCC3)o2)C1=O	n	n	13µM	n
S=P(C1CCCCC1)(C1CCCCC1)[C@H](c1cccnc1)N1CCCC1	n	x	x	n[7.66 µM]
CCc1ccc(N2C(=O)NC(=O)/C(=C\C=C\c3ccco3)C2=O)cc1	x	u	10µM	x
COC(=O)[C@@H]1[C@@H](C(=O)OC)C2(c3ccccc3-c3ccccc32)N(c2ccc(Cl)cc2)N1C#N	n	n	6.3µM	n
CN(C)c1ccc(-[n+]2c(-c3ccccc3)cc(-c3ccccc3)cc2-c2ccccc2)cc1	n	u	13µM	n
O=C(O)Cc1ccc([N+](=O)[O-])cc1[N+](=O)[O-]	n	x	x	n[7.66 µM]
Cc1ccc(N2C(=O)NC(=O)/C(=C/C=C/c3ccco3)C2=O)cc1	n	n	n	n
OCC[n+]1c2ccccc2nc2ccc(N3CCOCC3)cc21	x	14µM	u	x
Nc1nc2c(ncn2[C@@H]2O[C@H](CO)[C@@H](O)[C@@H]2O)c(=[SH+])[nH]1.O=[N+]([O-])c1ccc(O)[c]([Hg])c1	n	x	x	2.8µM
COC(=O)c1ccccc1N=Cc1c(O)[nH]c(=S)[nH]c1=O	11µM	n	n	n
CC[C@@]1(O)C(=O)OCc2c1cc1n(c2=O)-c2cc3ccccc3nc2C1	u	x	x	n
Cc1ccsc1C(=O)C1CCCN(Cc2sc(N(C)C)nc2Cl)C1 (stereo unspecified)	n	20µM	u	n
NCCSC(c1ccccc1)c1ccccc1	n	x	x	n[7.66 µM]
C/C=C(\C)C(=O)OC1C(C)=C2C(C1OC(=O)CCCCC)C(C)(OC(C)=O)CC(OC(=O)CCC)C1(O)C2OC(=O)C1(C)O (stereo unspecified)	x	u	4µM	x
CCOc1ccc(-n2nc3c(=S)[nH]nc(C)c3c2C)cc1	5µM	n	6.3µM	n
C[C@@H](O)CN(CCN(C[C@@H](C)O)C[C@@H](C)O)C[C@@H](C)O.O=[N+]([O-])O.[Cu]	n	x	x	n[7.66 µM]
C(=NC1CCCCC1)=NC1CCCCC1	n	x	x	x
COc1cc2c(cc1OC)[C@]13CC[N@+]4(C)CC5=CCO[C@H]6CC(=O)N2[C@@H]1C6[C@@H]5C[C@]34O (stereo partly specified)	n	x	x	n[7.66 µM]
Nc1ccccc1O.O.O=C(O)[C@H]1[O][Sb][O][C@H]1C(=O)O	n	x	x	n[7.66 µM]
O=C(c1ccco1)c1cn(Cc2ccccc2Cl)c2ccccc12	n	x	10µM	n
O=C(c1cn(Cc2ccccc2)c2ccccc12)C1CC1	n	n	10µM	n
O=C(c1ccccc1)c1ccccc1N=Cc1c(O)[nH]c(=O)[nH]c1=O	n	n	n	n
SMILES	IMPase Li cell	ERK EGF block	NPSR antagonist	KinaseGlo FLuc
CN1CCc2nc3sc(C#N)c(N)c3c(-c3cccs3)c2C1	n	x	13µM	n
Cc1ccc(C(=O)n2c(N)nc3ccccc32)cc1	n	n	n	11µM
CN(C)C1C(=O)C(C(N)=O)=C(O)[C@@]2(O)C(=O)C3=C(O)c4c(O)cccc4[C@@](C)(O)C3[C@H](O)C12 (stereo partly specified)	3.2µM	n	x	n
C[n+]1c(-c2ccccc2)cc(-c2ccc(Cl)cc2)cc1-c1ccccc1	n	n	n	n
Cc1ccccc1N1C(=O)NC(=O)/C(=C/c2ccc(N3CCOCC3)o2)C1=O	x	n	n	x
O=C(O)C(O)(c1ccc(-c2ccccc2)cc1)c1ccc(-c2ccccc2)cc1	n	x	x	n[7.66 µM]
N[C@H](Cc1ccccc1)c1nn[nH]n1	n	x	x	n[7.66 µM]
O=C(c1ccco1)c1cn(Cc2ccccc2)c2ccccc12	n	x	u	n
CC[C@@]1(O)C(=O)OCc2c1cc1n(c2=O)Cc2cc3cc(O)ccc3nc2-1	10µM	n	x	n
Cc1ccc(-c2nc3ccc(C)cn3c2CC(=O)N(C)C)cc1	n	n	x	n
CC(=O)[C@@H]1CC[C@H]2[C@@H]3CC[C@@H]4CC(=O)CC[C@]4(C)[C@H]3CC[C@]12C	n	x	x	x
CCOc1ccc(-c2c(C)n(-c3ccc(OCC)cc3)c3[n+]2CCCCC3)cc1	x	u	n	x
O=c1ccc2cc(O[C@H]3O[C@@H](CO)[C@@H](O)[C@@H](O)[C@@H]3O)c(O)cc2o1	n	n	x	n
Cc1cc(C=C2C(=O)NC(=O)NC2=O)c(C)n1-c1ccc2c(c1)OCO2	n	u	n	n
CC(C)c1ccc(N2C(=O)NC(=O)/C(=C/C=C/c3ccco3)C2=O)cc1	n	n	6.3µM	n
Cc1cc(C)cc(N2C(=O)NC(=O)/C(=C\C=C\c3ccco3)C2=O)c1	n	u	10µM	n
CN(C)c1ccc(N=Nc2ccccc2)cc1	n	x	x	x
O=C(Cn1cc(C(=O)c2ccccc2F)c2ccccc21)NCc1ccco1	8.9µM	x	u	n
Cn1ncnc2c(=O)n(C)c(=O)nc1-2	n	x	1µM	n
Nc1nc(=S)c2ncn([C@H]3O[C@@H](CO)[C@@H](O)[C@@H]3O)c2[nH]1	n	n	x	n
N[C@@H](CP(=O)(O)O)C(=O)O	n	x	x	n[7.66 µM]
N=C(N)c1c(O)n(C2CCCCC2)c(=O)n(C2CCCCC2)c1=O	n	x	10µM	n
N#CS.N=C=S.N=C=S.[Cu].[NH2-].[NH2-].[NH2-].[NH2-].c1ccc2ncccc2c1	n	x	x	n[7.66 µM]
ClC1=C(Cl)C(Cl)=C(Cl)C1=C/C=C/c1ccccc1	x	11µM	n[7.67 µM]	x
CCn1cc(C(=O)O)c(=O)c2cc3c(cc21)OCO3	7.9µM!	n	n	n
SMILES	IMPase Li cell	ERK EGF block	NPSR antagonist	KinaseGlo FLuc
O=c1ccc2cc(O[C@H]3OC(CO)C(O)C(O)C3O)c(O)cc2o1 (stereo partly specified)	13µM	n	x	n
Cc1cc(C=C2C(=O)NC(=S)NC2=O)c(C)n1-c1ccc2c(c1)OCO2	n	n	13µM	u
c1ccc(-c2cc(-c3ccccc3)[n+](-c3ccccc3)c(-c3ccccc3)c2)cc1	x	22µM	u	x
O=C1NC(=S)NC(=O)C1=Cc1cccc2cc3ccccc3cc12	n	28µM	u	n[7.66 µM]
O=C(O)/C=C\c1ccc[c]([Sb])c1	n	x	x	n[7.66 µM]
CN1CCc2nc(N)c(C#N)c(-c3ccccc3)c2C1	n	x	n	n
CC(C)C[C@H]1C(=O)N2CCCC2[C@]2(O)O[C@](NC(=O)[C@@H]3C=C4c5cccc6[nH]c(Br)c(c56)C[C@H]4N(C)C3)(C(C)C)C(=O)N12 (stereo partly specified)	n	n	13µM	n
COc1ccc(C(=O)O[C@H]2CC[C@@]3(C)[C@H]4CC[C@H]5[C@]3(C[C@]3(O)[C@H]6CN7C[C@H](C)CC[C@H]7[C@](C)(O)[C@]6(O)[C@H](O)C[C@]53O)O[C@]24O)cc1OC	n	x	x	n[7.66 µM]
O=C1C(Cl)=C(Cl)C(=O)C(Cl)=C1Cl	n	10µM	x	n
O=c1c(C=NCc2cccs2)c(O)n(C2CCCCC2)c(=O)n1C1CCCCC1	n	x	u	n
CCCN(CCC)C(=O)Cc1c(-c2ccc(Cl)cc2)nc2c(Cl)cc(Cl)cn12	10µM	n	u	n
FC(F)(F)c1ccc2c(c1)N(CCCN1CCN(CCCl)CC1)c1ccccc1S2	n	x	7.9µM	n
